Values joined by “and” are separate entries in the source; they are usually repeats but may differ in a detail not shown here. Equal entries are not always repeated. Hit rate of the full screen: of about 5,500 compounds, about 2,000 (36%) were called active. Another 18% or so got no clear call; they are omitted. Rule as the data show it: active = normalized growth mostly below about 0.91 (no sharp cut-off); inconclusive = no clear call, values can overlap the other calls; inactive = mostly above about 0.92. The list shows a part of the results.
Test: chemical genetic growth profiling, strain panel (AID 1159580);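 also: tested at 20 µM; growth read once vehicle control cultures reached saturation at 30 °C; 1 = growth at the plate median or of vehicle wells; lower values mean less growth of the strain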
Conditions: S. cerevisiae deletion strains, growth OD

Measured: normalized growth

O=C1C(O)=C(O)C(=O)C(O)=C1O
inactive: locus YAL013W, strain DEP1, active compounds read low 0.983 | locus YAL021C, strain ccr4, active compounds read low 1 | locus YAL026C, strain drs2, active compounds read low 1.02 | locus YAL030W, strain snc1, active compounds read low 1 | locus YBL061C, strain skt5, active compounds read low 1.03 | locus YBR009C, strain hhf1, active compounds read low 0.992 | locus YBR021W, strain FUR4, active compounds read low 1.01 | locus YBR023C, strain chs3, active compounds read low 1.02 | locus YBR171W, strain sec66, active compounds read low 1.02 | locus YBR229C, strain ROT2, active compounds read low 0.964 | locus YBR231C, strain swc5, active compounds read low 1.02 | locus YBR279W, strain paf1, active compounds read low 1.01 | locus YCL011C, strain gbp2, active compounds read low 0.991 | locus YCL016C, strain dcc1, active compounds read low 1.02 | locus YCL029C, strain bik1, active compounds read low 0.991 | locus YCL061C, strain MRC1, active compounds read low 1.01 | locus YCL069W, strain vba3, active compounds read low 1.03 | locus YCR088W, strain abp1, active compounds read low 1.01 | locus YDL005C, strain med2, active compounds read low 1.01 | locus YDL035C, strain GPR1, active compounds read low 1 | locus YDL040C, strain nat1, active compounds read low 0.997 | locus YDL074C, strain BRE1, active compounds read low 0.968 | locus YDL101C, strain DUN1, active compounds read low 0.965 | locus YDL134C, strain PPH21, active compounds read low 0.983 | locus YDL185W, strain tfp1, active compounds read low 0.959 | locus YDL192W, strain arf1, active compounds read low 0.99 | locus YDR001C, strain nth1, active compounds read low 1 | locus YDR069C, strain doa4, active compounds read low 1.01 | locus YDR101C, strain arx1, active compounds read low 1.01 | locus YDR137W, strain rgp1, active compounds read low 0.984 | locus YDR150W, strain NUM1, active compounds read low 0.968 | locus YDR159W, strain sac3, active compounds read low 0.977 | locus YDR162C, strain NBP2, active compounds read low 0.939 | locus YDR195W, strain ref2 0.999 | locus YDR297W, strain sur2, active compounds read low 1.02 | locus YDR318W, strain mcm21, active compounds read low 1.03 | locus YDR334W, strain swr1, active compounds read low 1.01 | locus YDR335W, strain msn5, active compounds read low 1.01 | locus YDR388W, active compounds read low 0.991 | locus YDR392W, strain spt3, active compounds read low 1.04 | locus YDR502C, strain sam2, active compounds read low 0.996 | locus YEL003W, strain gim4, active compounds read low 1.02 | locus YEL037C, strain rad23, active compounds read low 0.998 | locus YEL061C, strain CIN8 (second series), active compounds read low 1.01 | locus YEL061C, strain CIN8, active compounds read low 0.987 | locus YER015W, strain faa2, active compounds read low 1.01 | locus YER016W, strain bim1, active compounds read low 1.01 | locus YER110C, active compounds read low 0.986 | locus YER111C, strain swi4, active compounds read low 0.991 | locus YER155C, strain BEM2 (second series), active compounds read low 1.01 | locus YER155C, strain BEM2, active compounds read low 1 | locus YER167W, strain BCK2, active compounds read low 1.01 | locus YFR010W, strain ubp6, active compounds read low 1 | locus YGL078C, strain dbp3, active compounds read low 0.977 | locus YGL086W, strain mad1, active compounds read low 1.02 | locus YGL167C, strain pmr1, active compounds read low 1 | locus YGL173C, strain kem1, active compounds read low 1.01 | locus YGL227W, strain vid30, active compounds read low 1.01 | locus YGL240W, strain doc1, active compounds read low 1.02 | locus YGL248W, strain PDE1, active compounds read low 0.974 | locus YGL253W, strain hxk2, active compounds read low 1 | locus YGR078C, strain PAC10, active compounds read low 0.971 | locus YGR135W, strain pre9, active compounds read low 0.968 | locus YGR229C, strain SMI1, active compounds read low 0.969 | locus YGR252W, strain gcn5, active compounds read low 1.04 | locus YHR013C, strain ard1, active compounds read low 1.03 | locus YHR027C, strain rpn1, active compounds read low 1.02 | locus YHR030C, strain SLT2, active compounds read low 1 and 0.988 | locus YHR079C, strain IRE1 (second series), active compounds read low 1 | locus YHR079C, strain IRE1, active compounds read low 0.973 | locus YHR094C, strain hxt1, active compounds read low 0.984 | locus YHR129C, strain ARP1, active compounds read low 0.994 | locus YHR142W, strain chs7, active compounds read low 1.02 | locus YHR200W, strain rpn10, active compounds read low 1 | locus YIL066C, strain RNR3, active compounds read low 0.977 | locus YIL073C, strain SPO22, active compounds read low 1.07 | locus YIL125W, strain kgd1, active compounds read low 0.967 | locus YIR030C, strain dcg1, active compounds read low 0.993 | locus YJL092W, strain hpr5, active compounds read low 1.01 | locus YJL095W, strain BCK1 (second series), active compounds read low 1.02 | locus YJL095W, strain BCK1, active compounds read low 0.991 and 0.993 | locus YJL115W, strain asf1, active compounds read low 1 | locus YJL129C, strain trk1, active compounds read low 1.03 | locus YJL134W, strain LCB3, active compounds read low 0.995 | locus YJL154C, strain vps35, active compounds read low 1.02 | locus YJL164C, strain tpk1, active compounds read low 1 | locus YJL166W, strain qcr8, active compounds read low 1.01 | locus YJL168C, strain set2, active compounds read low 0.996 | locus YJL187C, strain SWE1 (second series), active compounds read low 0.961 | locus YJL187C, strain SWE1, active compounds read low 1.01 | locus YJR043C, strain POL32, active compounds read low 1.03 | locus YJR066W, strain TOR1, active compounds read low 0.941
